Here are results for 39 compounds from PubChem BioAssay (Tox21).

Records with an inconclusive call do not appear. Entries that show only a call come without a potency. Activity calls are given as the source filed them. The call rests on the fitted dose curve; in most records, active means well fitted activation curve with a large enough effect; inconclusive means small, poorly fitted or top-dose-only effect; inactive means flat fitted curve, though single readings scatter. Non-standard residues stand in square brackets, D forms with d. Residues, ends and D or L forms follow the SMILES beside them. pGlu = O=C1CC[C@@H](C(=O)O)N1; Thz = O=C(O)[C@@H]1CSCN1

The nature of this experiment: qHTS assay to identify small molecule phospholipidosis (PLD) inducers (AID 1259344). As to conditions: HepG2 phospholipidosis, LipidTOX Red imaging, 24 h; series mostly up to 38.3 µM. The method, boiled down: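 Read-out is LipidTOX Red fluorescence (ex 595/em 615) imaged in HepG2 cells after 24 h compound exposure at 37 C, with Hoechst nuclear counterstain (ex 352/em 461) allowing per-cell normalisation.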
In general terms: Quantitative high-throughput screening tests each substance at several concentrations.
With `O=C1CC[C@@H](C(=O)N2CSC[C@H]2C(=O)O)N1` ([pGlu]-[Thz]-OH), the Potency result was “inactive”. To `COc1ccc(CC2c3cc(OC)c(OC)cc3CC[N+]2(C)CCC(=O)OCCCCCOC(=O)CC[N+]2(C)CCc3cc(OC)c(OC)cc3C2Cc2ccc(OC)c(OC)c2)cc1OC` (centres undefined) belongs “inactive”; to `CCN(CC)CCCC(C)Nc1cc(/C=C/c2ccccc2Cl)nc2cc(Cl)ccc12` (centres undefined), “inactive”. To `CO[C@H]1O[C@@H]2O[C@@]3(C)CC[C@H]4[C@H](C)CC[C@@H]([C@H]1C)[C@@]24OO3` belongs “inactive”; to `CO[C@H]1C[C@@H]2CC[C@@H](C)[C@@](O)(O2)C(=O)C(=O)N2CCCC[C@H]2C(=O)O[C@H]([C@H](C)C[C@@H]2CC[C@@H](OCCO)[C@H](OC)C2)CC(=O)[C@H](C)/C=C(\C)[C@@H](O)[C@@H](OC)C(=O)[C@H](C)C[C@H](C)/C=C/C=C/C=C/1C`, “inactive”. To `CN1c2cc(O)c(N=NC(N)=O)cc2CC1S(=O)(=O)O` (centres undefined) belongs “inactive”. On to `COc1ccc(-c2noc(CC(=O)O)c2-c2ccc(OC)cc2)cc1`, for which the Potency entry is “inactive”.

Consider `Cn1c(O)c(N=NC(N)=S)c2ccccc21`, for which the Potency result was “inactive”. In the case of `Nc1ncnc2c1ncn2CCOCP(=O)(O)O` it was “inactive”. In the case of `CC(=C\c1ccccc1)/C=C1/SC(=S)N(CC(=O)O)C1=O` it was “inactive”; in that of `CC(CCc1ccc(O)cc1)NCC(O)c1ccc(O)cc1` (centres undefined), “inactive”. For the compound `C[C@H](CCCC(C)(C)O)[C@H]1CC[C@H]2[C@@H]3CC=C4C[C@@H](O)CC[C@]4(C)[C@H]3CC[C@]12C`, the Potency result was “inactive”. In the case of `Nc1nc(=O)n([C@@H]2CS[C@H](CO)O2)cc1F` it was “inactive”; in that of `CO[C@H]1C[C@@H]2CC[C@@H](C)[C@@](O)(O2)C(=O)C(=O)N2CCCC[C@H]2C(=O)O[C@H]([C@H](C)C[C@@H]2CC[C@@H](OC(=O)C(C)(CO)CO)[C@H](OC)C2)CC(=O)[C@H](C)/C=C(\C)[C@@H](O)[C@@H](OC)C(=O)[C@H](C)C[C@H](C)/C=C/C=C/C=C/1C`, “inactive”. As for `O=C1NCCN1c1ncc([N+](=O)[O-])s1`, the Potency result was “inactive”. In the case of `CC(/C=C/C=C(\C)C(=O)O[C@@H]1O[C@H](CO[C@@H]2O[C@H](CO)[C@@H](O)[C@H](O)[C@H]2O)[C@@H](O)[C@H](O)[C@H]1O)=C\C=C\C=C(C)\C=C\C=C(/C)C(=O)O[C@@H]1O[C@H](CO[C@@H]2O[C@H](CO)[C@@H](O)[C@H](O)[C@H]2O)[C@@H](O)[C@H](O)[C@H]1O` it was “inactive”. Regarding `CNC(=O)[C@H](Cc1c[nH]c2ccccc12)NC(=O)[C@@H](CC(=O)NO)CC(C)C`, the Potency result is “inactive”. To `CN[C@@H]1[C@H](O[C@H]2[C@H](O[C@H]3[C@H](O)[C@@H](O)[C@H](N=C(N)N)[C@@H](O)[C@@H]3N=C(N)N)O[C@@H](C)[C@]2(O)CO)O[C@@H](CO)[C@H](O)[C@H]1O` belongs “inactive”; to `CC(C)(C)NCC(O)c1ccc(O)c(CO)n1` (centres undefined), “inactive”. On to `CCC(=O)O[C@]1(C(=O)CCl)[C@@H](C)C[C@H]2[C@@H]3C[C@H](F)C4=CC(=O)C=C[C@]4(C)[C@@]3(F)[C@@H](O)C[C@@]21C`, for which the Potency entry is “inactive”. In the case of `NCCCC[C@H](N)C(=O)O` it was “inactive”. In the case of `COc1cc2c(cc1OC)CC(=O)N(CCCN(C)C[C@H]1Cc3cc(OC)c(OC)cc31)CC2` it was “inactive”; in that of `CCCCC/C=C\C/C=C\C/C=C\CCCCC(=O)O`, “inactive”; in that of `NC(=O)c1ccc[n+]([C@@H]2O[C@H](COP(=O)([O-])OP(=O)(O)OC[C@H]3O[C@@H](n4cnc5c(N)ncnc54)[C@H](O)[C@@H]3O)[C@@H](O)[C@H]2O)c1`, “inactive”.

For `C=C1C(=O)O[C@H]2[C@H]1CC/C(C)=C\CC[C@@]1(C)O[C@@H]21`, the Potency entry was “inactive”. In the case of `C#C[C@]1(O)CC[C@H]2[C@@H]3CCC4=CC(=O)CC[C@@H]4[C@H]3C(=C)C[C@@]21CC` it was “inactive”; in that of `CN1CCN(C(c2ccccc2)c2ccc(Cl)cc2)CC1` (centres undefined), “inactive”; in that of `CC(C)(C)C(=O)OCOC(=O)[C@@H]1N2C(=O)[C@@H](N=CN3CCCCCC3)[C@H]2SC1(C)C`, “inactive”. To `CCCOc1ccc2nc(NC(=O)OC)sc2c1` belongs “inactive”; to `O=C1CCC(=O)N1CO`, “inactive”.

For `C=Cc1c(C)c2cc3nc(cc4[nH]c(cc5nc(cc1[nH]2)C(C)=C5CCC(=O)OC)c(CCC(=O)O)c4C)[C@@]1(C)C3=CC=C(C(=O)OC)[C@H]1C(=O)OC`, the Potency result is “inactive”.

For `Cc1ccc(S(=O)(=O)NC(=O)N[C@@H](C)Cc2ccccc2)cc1`, the Potency result is “inactive”. To `CC(C)N=c1cc2n(-c3ccc(Cl)cc3)c3ccccc3nc-2cc1Nc1ccc(Cl)cc1` belongs “inactive”; to `NC(=O)OC[C@@H]1[C@H](NC(=O)/C(=N\OCC(=O)O)c2csc(N)n2)C(=O)N1S(=O)(=O)O`, “inactive”. To `C#C[C@]1(O)CC[C@H]2[C@@H]3CCC4=CCCC[C@@H]4[C@H]3C(=C)C[C@@]21CC` belongs “inactive”; to `COc1cc(C)c(/C=C/C(C)=C/C=C/C(C)=C/C(=O)O)c(C)c1C`, “inactive”. On to `C=C1CC[C@@H]2[C@](C)(CO)[C@H](O)CC[C@@]2(C)[C@@H]1C/C=C1/C(=O)OC[C@H]1O`, for which the Potency entry was “inactive”. For the compound `CC1=C(/C=C/C(C)=C/C=C/C(C)=C/C(=O)Oc2c(C)c(C)c3c(c2C)CC[C@@](C)(CCC[C@H](C)CCC[C@H](C)CCCC(C)C)O3)C(C)(C)CCC1`, the Potency entry is “inactive”. In the case of `C#C[C@]1(O)CC[C@H]2[C@@H]3CCC4=C/C(=N/O)CC[C@@H]4[C@H]3CC[C@@]21CC` it was “inactive”.
